# Reference: ChEMBL document CHEMBL3988442, “University of Dundee, Small-Polar-MMV Screening Library” (2021)
# For part of these data: Results with a measured potency or affinity are listed apart.
# Tests used:
# Parameters in all cases: scale not given: direction of the effect not stated beside the values
# [1] = biological target: Protein translocase subunit SecA (Escherichia coli (strain K12)) (UniProt P10408); test: Assay to Identify E. coli SecA ATPase Inhibitors; assay type: functional; conditions: 30 µM
# [2] = biological target: T1, Ubiquitin-activating enzyme e1, putative (Leishmania donovani (strain BPK282A1)) (UniProt E9BSI1); test: Leishmania donovani Ubiquitin Activating Enzyme (LdE1); assay type: functional; conditions: 30 µM
# T1 sequence (whole entry): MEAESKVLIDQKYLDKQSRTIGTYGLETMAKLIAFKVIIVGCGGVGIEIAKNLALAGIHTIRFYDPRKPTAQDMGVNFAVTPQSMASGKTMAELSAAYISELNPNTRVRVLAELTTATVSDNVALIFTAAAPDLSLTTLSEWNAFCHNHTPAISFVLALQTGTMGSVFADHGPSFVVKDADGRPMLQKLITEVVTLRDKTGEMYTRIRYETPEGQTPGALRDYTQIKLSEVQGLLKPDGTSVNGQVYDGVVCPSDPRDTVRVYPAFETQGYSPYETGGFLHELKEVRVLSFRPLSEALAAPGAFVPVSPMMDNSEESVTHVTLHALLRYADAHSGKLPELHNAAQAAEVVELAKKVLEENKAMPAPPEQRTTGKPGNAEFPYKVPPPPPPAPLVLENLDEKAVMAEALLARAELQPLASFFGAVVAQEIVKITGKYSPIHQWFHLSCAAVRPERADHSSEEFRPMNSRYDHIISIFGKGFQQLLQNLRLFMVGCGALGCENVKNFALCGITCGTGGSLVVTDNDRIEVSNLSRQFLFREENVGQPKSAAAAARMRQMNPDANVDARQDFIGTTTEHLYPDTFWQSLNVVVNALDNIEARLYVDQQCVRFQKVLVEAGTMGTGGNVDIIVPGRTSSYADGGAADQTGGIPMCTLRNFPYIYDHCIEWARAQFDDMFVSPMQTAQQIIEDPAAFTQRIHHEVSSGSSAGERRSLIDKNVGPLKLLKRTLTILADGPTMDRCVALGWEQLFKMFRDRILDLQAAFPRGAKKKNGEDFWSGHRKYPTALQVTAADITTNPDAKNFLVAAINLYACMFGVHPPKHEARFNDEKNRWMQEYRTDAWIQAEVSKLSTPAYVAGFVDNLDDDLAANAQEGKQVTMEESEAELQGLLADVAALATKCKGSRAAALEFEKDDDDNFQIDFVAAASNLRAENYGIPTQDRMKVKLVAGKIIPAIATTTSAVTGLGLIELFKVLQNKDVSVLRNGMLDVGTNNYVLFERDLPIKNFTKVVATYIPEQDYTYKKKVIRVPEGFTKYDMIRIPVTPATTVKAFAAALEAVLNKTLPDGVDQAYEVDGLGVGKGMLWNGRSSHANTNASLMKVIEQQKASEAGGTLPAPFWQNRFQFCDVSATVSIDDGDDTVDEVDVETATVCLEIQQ
# [3] = biological target: T2, Aspartate--tRNA(Asp/Asn) ligase (Mycobacterium tuberculosis (strain ATCC 25618 / H37Rv)) (UniProt P9WFW3); test: Assay for Asp RNA synthetase-1 from Mycobacterium tuberculosis; assay type: functional; conditions: 30 µM; also: in the data most compounds retested in dose-response had high values
# T2 sequence (whole entry): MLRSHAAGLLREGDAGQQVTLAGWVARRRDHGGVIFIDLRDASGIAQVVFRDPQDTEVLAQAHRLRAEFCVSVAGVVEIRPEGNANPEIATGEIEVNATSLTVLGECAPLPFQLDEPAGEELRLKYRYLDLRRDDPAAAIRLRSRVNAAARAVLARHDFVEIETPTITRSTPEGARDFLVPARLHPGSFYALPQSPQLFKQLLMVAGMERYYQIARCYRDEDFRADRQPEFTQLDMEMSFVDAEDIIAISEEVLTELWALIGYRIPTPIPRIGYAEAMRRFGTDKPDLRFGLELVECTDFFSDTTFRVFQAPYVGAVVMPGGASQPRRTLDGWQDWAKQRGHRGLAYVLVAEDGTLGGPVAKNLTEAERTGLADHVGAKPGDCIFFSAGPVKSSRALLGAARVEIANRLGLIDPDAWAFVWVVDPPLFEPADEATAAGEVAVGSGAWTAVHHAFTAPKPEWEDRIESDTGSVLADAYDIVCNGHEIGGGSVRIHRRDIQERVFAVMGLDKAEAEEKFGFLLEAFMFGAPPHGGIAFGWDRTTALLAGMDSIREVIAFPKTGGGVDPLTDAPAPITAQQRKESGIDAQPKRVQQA
# [4] = biological target: AMP-activated protein kinase, AMPK (Homo sapiens) (UniProt P54646+O43741+P54619+Q9UGJ0+Q9Y478+Q13131+Q9UGI9); test: AMP-dependent Kinase enzyme assay. An in vitro enzyme assay that detects ADP turnover that is directly proportional to AMPK activity. This uses naive AMPK that is activated during the assay with MK-8722; assay type: functional; conditions: 30 µM
# [5] = biological target: Sialic acid-binding Ig-like lectin 9 (Homo sapiens) (UniProt Q9Y336); test: Hs-Siglec9 ALPHAscreen SOP 20170721; conditions: 10 µM
# Trypanosoma cruzi = test: Trypanosoma cruzi phosphomannomutase and mannose-1-phosphate guanylyltransferase assay; assay type: functional; conditions: 10 µM
# [6] = biological target: T3, Arginase-2, mitochondrial (Homo sapiens) (UniProt P78540); test: in vitro enzyme assay to detect the production of urea directly proportional to the activity of Arginase II; assay type: functional; conditions: 33.3 µM; also: in the data most compounds retested in dose-response had high values
# T3 sequence (whole entry): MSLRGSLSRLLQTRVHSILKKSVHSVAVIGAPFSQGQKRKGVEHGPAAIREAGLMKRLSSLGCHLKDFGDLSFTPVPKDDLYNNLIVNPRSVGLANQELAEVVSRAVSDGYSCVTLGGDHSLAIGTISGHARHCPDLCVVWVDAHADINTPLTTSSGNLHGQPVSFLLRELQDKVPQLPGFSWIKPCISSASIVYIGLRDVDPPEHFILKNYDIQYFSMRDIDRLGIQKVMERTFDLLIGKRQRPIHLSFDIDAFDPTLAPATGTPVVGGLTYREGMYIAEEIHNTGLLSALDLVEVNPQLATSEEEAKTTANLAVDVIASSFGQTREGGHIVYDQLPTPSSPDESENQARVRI
# [7] = biological target: T4, Proteasome subunit beta (Trypanosoma cruzi) (UniProt O96673); test: Trypanosoma cruzi proteasome chymotrypsin-like activity (TcProtChymo) assay.; also: in the data most compounds retested in dose-response had high values; assay type: functional; conditions: 9.37 µM
# T4 sequence (whole entry): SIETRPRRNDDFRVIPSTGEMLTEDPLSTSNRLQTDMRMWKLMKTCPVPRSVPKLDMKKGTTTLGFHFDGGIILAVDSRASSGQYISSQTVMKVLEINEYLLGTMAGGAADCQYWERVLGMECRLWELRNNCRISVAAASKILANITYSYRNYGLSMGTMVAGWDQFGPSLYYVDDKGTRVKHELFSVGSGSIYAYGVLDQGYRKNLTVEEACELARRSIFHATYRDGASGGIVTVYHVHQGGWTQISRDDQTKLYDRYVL
# Homo sapiens = species: Homo sapiens; test: To identify inhibition of the IFN signalling (Jak-Stat) pathway via expression of an eGFP reporter gene under the control of an IFN-stimulated response element (ISRE) containing MxA promoter.; assay type: functional; conditions: 30 µM
# [8] = biological target: Shiga toxin 2 (Escherichia coli O157:H7) (UniProt P09385+P09386); test: E. coli 0.157:H7 Shiga Toxin SOP - stx2 screening assay; assay type: functional; conditions: 30 µM
# [9] = biological target: T5, Tyrosyl-tRNA synthetase, putative (Trypanosoma cruzi (strain CL Brener)) (UniProt Q4DSP6); test: Trypanosoma cruzi tyrosyl tRNA synthetase (TcYRS) _High Tyrosine SOP; assay type: functional; conditions: 30 µM; also: in the data most compounds retested in dose-response had high values
# T5 sequence (whole entry): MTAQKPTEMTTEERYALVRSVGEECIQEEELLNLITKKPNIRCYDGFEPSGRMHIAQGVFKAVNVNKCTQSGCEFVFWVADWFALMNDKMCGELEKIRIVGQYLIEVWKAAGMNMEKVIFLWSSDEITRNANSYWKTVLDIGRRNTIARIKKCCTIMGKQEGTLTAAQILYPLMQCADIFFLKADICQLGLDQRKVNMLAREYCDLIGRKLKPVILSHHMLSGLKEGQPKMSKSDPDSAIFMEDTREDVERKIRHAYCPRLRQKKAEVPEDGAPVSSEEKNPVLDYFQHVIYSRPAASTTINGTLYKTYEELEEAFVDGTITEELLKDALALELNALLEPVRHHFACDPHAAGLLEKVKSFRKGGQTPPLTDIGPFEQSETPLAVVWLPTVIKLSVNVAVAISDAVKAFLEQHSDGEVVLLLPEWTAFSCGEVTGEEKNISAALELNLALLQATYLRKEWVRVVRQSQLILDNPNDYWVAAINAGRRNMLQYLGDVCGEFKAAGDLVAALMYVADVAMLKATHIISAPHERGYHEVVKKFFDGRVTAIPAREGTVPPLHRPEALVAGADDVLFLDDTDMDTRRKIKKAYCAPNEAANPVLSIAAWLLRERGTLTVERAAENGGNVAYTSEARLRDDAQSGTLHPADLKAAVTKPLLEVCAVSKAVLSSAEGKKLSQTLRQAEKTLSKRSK
# [10] = biological target: T5, Tyrosyl-tRNA synthetase, putative (Trypanosoma cruzi (strain CL Brener)); test: Trypanosoma cruzi tyrosyl tRNA synthetase (TcYRS) SOP; assay type: functional; conditions: 30 µM
# [11] = biological target: Chromo domain-containing protein 1 (Saccharomyces cerevisiae (strain ATCC 204508 / S288c) (Baker's yeast)) (UniProt P32657); test: ScCHD-1 Enzyme Inhibition Assay; assay type: functional; conditions: 30 µM; also: in the data most compounds retested in dose-response had high values
# Chromo domain-containing protein 1 (Saccharomyces cerevisiae (strain ATCC 204508 / S288c) (Baker's yeast)), sequence (P32657 whole entry, the tested form may be a part): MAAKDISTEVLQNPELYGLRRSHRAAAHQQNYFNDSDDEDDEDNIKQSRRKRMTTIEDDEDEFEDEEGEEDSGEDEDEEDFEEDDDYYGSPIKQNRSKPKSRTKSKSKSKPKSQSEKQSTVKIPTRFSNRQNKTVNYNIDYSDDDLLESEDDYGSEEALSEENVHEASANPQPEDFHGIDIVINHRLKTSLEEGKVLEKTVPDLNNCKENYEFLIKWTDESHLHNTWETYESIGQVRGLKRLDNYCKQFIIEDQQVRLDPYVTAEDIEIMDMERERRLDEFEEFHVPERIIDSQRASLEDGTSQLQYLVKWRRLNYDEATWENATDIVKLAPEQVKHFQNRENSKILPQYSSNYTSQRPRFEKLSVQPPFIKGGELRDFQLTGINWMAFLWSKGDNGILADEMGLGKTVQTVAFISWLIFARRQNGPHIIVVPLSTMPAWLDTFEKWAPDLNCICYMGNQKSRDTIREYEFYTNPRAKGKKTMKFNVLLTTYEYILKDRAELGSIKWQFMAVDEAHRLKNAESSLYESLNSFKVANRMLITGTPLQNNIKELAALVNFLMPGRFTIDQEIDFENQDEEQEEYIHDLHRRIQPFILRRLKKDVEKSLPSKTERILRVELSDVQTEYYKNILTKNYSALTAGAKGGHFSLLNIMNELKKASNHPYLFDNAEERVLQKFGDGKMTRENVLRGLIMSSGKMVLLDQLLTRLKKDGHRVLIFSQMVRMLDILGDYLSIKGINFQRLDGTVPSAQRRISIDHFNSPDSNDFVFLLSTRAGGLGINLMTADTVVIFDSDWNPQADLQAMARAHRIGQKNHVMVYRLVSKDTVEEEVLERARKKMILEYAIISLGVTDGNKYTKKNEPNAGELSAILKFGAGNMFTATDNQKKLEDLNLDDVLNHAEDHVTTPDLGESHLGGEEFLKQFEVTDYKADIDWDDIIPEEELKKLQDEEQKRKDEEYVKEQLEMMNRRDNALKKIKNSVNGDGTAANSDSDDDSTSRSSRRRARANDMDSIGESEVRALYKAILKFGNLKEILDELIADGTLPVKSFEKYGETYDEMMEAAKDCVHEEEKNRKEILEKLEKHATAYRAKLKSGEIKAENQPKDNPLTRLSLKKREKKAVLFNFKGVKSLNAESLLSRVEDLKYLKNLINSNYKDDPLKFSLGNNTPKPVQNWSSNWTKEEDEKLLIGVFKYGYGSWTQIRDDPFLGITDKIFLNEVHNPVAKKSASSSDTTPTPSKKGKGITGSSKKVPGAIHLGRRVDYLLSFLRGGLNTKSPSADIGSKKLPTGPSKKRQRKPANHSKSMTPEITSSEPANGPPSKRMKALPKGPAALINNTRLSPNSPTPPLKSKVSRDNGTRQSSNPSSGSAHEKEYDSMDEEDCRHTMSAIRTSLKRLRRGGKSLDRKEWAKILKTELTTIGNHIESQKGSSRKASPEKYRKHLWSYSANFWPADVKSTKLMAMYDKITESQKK
# Protein translocase subunit SecA (Escherichia coli (strain K12)), sequence (P10408 whole entry): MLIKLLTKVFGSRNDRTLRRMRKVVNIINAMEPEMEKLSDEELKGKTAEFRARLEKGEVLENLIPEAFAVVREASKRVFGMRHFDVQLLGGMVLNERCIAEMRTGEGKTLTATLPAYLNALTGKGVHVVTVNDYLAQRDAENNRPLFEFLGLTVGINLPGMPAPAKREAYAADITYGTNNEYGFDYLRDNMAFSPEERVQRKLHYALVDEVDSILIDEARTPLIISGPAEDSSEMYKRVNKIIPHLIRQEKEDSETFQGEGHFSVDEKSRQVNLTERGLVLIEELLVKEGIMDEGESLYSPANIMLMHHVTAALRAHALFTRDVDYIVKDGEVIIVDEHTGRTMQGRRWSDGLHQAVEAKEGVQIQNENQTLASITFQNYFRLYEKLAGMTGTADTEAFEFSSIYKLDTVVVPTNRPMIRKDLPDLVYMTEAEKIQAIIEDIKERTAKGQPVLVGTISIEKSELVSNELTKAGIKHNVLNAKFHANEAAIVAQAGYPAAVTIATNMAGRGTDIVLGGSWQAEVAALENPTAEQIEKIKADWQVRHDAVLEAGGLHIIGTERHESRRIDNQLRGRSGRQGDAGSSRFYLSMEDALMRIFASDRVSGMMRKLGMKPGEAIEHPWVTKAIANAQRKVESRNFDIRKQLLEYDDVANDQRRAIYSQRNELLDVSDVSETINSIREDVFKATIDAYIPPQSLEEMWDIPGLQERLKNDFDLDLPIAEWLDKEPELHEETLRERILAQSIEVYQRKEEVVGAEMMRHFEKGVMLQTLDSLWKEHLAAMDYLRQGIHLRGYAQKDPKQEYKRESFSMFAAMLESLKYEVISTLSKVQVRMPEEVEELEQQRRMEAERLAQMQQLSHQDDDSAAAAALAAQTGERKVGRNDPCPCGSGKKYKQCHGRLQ
# Sialic acid-binding Ig-like lectin 9 (Homo sapiens), sequence (Q9Y336 whole entry): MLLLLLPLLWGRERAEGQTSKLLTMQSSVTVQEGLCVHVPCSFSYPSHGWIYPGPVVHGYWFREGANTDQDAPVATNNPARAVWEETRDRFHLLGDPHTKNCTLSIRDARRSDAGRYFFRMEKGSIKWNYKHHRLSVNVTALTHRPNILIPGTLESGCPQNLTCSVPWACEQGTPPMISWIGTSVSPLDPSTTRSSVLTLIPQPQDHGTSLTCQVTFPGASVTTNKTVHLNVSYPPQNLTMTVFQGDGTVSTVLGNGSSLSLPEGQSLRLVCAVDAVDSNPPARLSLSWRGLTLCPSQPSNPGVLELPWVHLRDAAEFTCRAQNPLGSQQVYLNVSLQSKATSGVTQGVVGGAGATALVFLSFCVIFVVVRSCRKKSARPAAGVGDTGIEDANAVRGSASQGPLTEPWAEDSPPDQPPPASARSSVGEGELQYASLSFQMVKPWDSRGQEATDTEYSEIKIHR
SMILES,Percent Effect [1],Percent Effect [2],Percent Effect [3],Percent Effect [4],Percent Effect [5],Percent Effect (Trypanosoma cruzi),Percent Effect [6],Percent Effect [7],Percent Effect (Homo sapiens),Percent Effect [8],Percent Effect [9],Percent Effect [10],Percent Effect [11]
CN1CCCC(c2n[nH]c3ncccc23)C1 (centres undefined),-3.58%,-1.35%,-7.01%,6.99%,2.48%,-0.198%,-0.232%,5.93%,-5.01%,1.35%,2.15%,1.3%,6.39%
Cc1cccc(CN2CC[C@@H]3[C@@H]2CCN3C(=O)c2ccno2)n1,-0.832%,-2.7%,3.7%,-8.15%,-3.73%,6.84%,-1.67%,12.1%,-11.7%,-15.7%,-13.9%,1.22%,94%
CCN(CCc1ccccc1)Cn1nc(C)c2c(C)onc2c1=O,-5.66%,-8.11%,5.17%,-13.6%,25.2%,3.68%,-3.21%,7.75%,5.78%,16%,9.36%,23.5%,-14.1%
Cc1cc(CN2CC[C@H]3OCC[C@@]3(C(=O)NC(C)C)C2)no1,-1.37%,15.6%,0.364%,0.843%,5.07%,0.888%,4.52%,10.4%,16.3%,-28.2%,5.29%,11.5%,-5.46%
CN(Cc1cncnc1)[C@H]1CN(CC2CC2)[C@@H]2CCCO[C@@H]21,-2.97%,10.7%,3.35%,-6.16%,2.33%,4.44%,-51.8%,11.6%,-0.287%,-9.01%,5.21%,2.5%,-8.19%
CCN1C[C@H]2C[C@H](C(=O)NCc3cccnc3)[C@@H](C1)O2,-1.53%,0%,4.45%,-69.3%,5.53%,1.07%,2.23%,11.1%,-10.6%,2.21%,3.24%,10.3%,2%
Cc1cccc(CN2C[C@H](NS(C)(=O)=O)[C@@H]3OCCC[C@@H]32)n1,-0.629%,-5.33%,-2.65%,9.72%,5.95%,-4.83%,-50%,0.513%,3.24%,-15.5%,1.04%,-5%,-2.83%
Cc1cc(CN2CC[C@H]3C[C@H](c4nccs4)O[C@@H]3C2)no1,2.63%,-2.7%,-1.08%,5.99%,4.06%,-1.47%,0.319%,12.9%,-4.4%,3.88%,0%,0%,7.66%
O=C1NC2(CCNCC2)CC1c1cccnc1 (centres undefined),-0.858%,10.7%,-1.51%,15.3%,-10.1%,-6.89%,2.1%,8.55%,13.1%,-1.63%,4.25%,8.97%,-2.26%
C[C@H]1C[C@@H]2CCN(Cc3ccccn3)C[C@H]2O1,-1.13%,0%,-1.48%,92%,-0.495%,1.27%,1.59%,10.5%,7.67%,-4.58%,-2.16%,-5.13%,-8.15%
COCC(=O)NC(C)Cc1cccc(OC)c1 (centres undefined),-1.72%,13.2%,-2.52%,3.57%,6.63%,6.77%,-0.383%,11.5%,8.48%,24.3%,10.3%,21.9%,-8.88%
O=C(C1CCC1)N1CCC2(CC1)OCCO2,-3.54%,-2.63%,-4.73%,2.75%,1.15%,-1.85%,7.1%,6.04%,5.13%,-1.29%,0%,5.2%,-0.64%
O=C(CC1CC1)N[C@@H]1CN(Cc2ccncc2)C[C@@H]2CCCO[C@@H]21,0.104%,5.33%,-1.92%,-0.724%,-5.17%,2.12%,-47.1%,8.38%,-8.9%,-6.38%,5.21%,7.5%,-4.5%
Cc1nnc([C@H]2CC[C@@H]3[C@@H](CCN3Cc3c(C)noc3C)O2)o1,-0.00919%,8%,2.12%,3.84%,-0.659%,-5.79%,-54.3%,11.4%,-18.2%,-1.17%,6.25%,22.5%,-6.76%
O=C1CSC(c2cccs2)c2cnn(C3CCCC3)c2N1 (centres undefined),-5.94%,-12%,7.29%,3.55%,10.9%,3.73%,-35.7%,8.5%,24%,28.5%,4.23%,20.5%,66.9%
O=C(N[C@H]1CN[C@H]2CCCO[C@H]21)c1cscn1,1.11%,21.9%,4.92%,-4.2%,5.27%,0%,-1.6%,18.6%,4.9%,-0.964%,7.29%,13.6%,-4.35%
COCCO[C@@H]1C[C@H]2CN(C(=O)c3ccc(C)nc3)CCN2C1,0.459%,10.7%,6.84%,-2.91%,3.06%,-3.86%,-51.4%,8.89%,-12.5%,-18.6%,4.17%,15%,-6.6%
Cc1nc(CN2CCOCC3(CCN(c4ncccn4)C3)C2)cs1 (centres undefined),-4.37%,10.8%,2.24%,2.91%,-0.742%,1.17%,3.75%,6.68%,-5.73%,-14.6%,13.9%,11%,-4.52%
